TSG101-PTAP inh – blocks PTAP/TSG101 interaction to inhibit HIV-1 budding. Q99816. Potency, µM (top dose mostly 115 µM), inactives show top-dose activity change, negative = inhibition, actives largely listed as inhibitors. Fluorescence polarization, FITC-PTAP peptide / Tsg101 binding. AID 493005. 340,000 tested, under 10 active; active = well fitted inhibition curve with a large enough effect in the main read-out, with a control signal flat, not every such curve was filed as active; inconclusive = small, poorly fitted or top-dose-only effect, or effect the other way, or a change in a side signal; inactive = no such curve, though single readings can be large or run the other way; note: % of control where 0% means no effect
Target sequence (Q99816 whole entry, looked up): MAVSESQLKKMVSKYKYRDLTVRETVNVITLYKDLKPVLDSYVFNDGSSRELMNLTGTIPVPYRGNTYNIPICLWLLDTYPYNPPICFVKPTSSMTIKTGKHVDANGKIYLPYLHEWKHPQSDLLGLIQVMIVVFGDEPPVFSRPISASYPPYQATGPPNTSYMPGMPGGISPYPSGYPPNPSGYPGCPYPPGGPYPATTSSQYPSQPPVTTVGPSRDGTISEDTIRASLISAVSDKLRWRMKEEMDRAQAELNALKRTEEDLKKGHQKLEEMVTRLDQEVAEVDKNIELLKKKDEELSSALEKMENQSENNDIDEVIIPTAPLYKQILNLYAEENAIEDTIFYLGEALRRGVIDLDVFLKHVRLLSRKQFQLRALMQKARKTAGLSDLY
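Fluorescence polarization binding of Tsg101 binding domain (10 uM final) to FITC-labeled PTAP peptide (50 nM final) in HEPES pH 7.5 buffer with NaCl, Tween 20, EDTA, TCEP. Compounds added before peptide; binding 20 min at RT.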
KB-V1 MDR tox – KB-V1 MDR subline cytotoxicity. Potency, µM (highest dose often 46.1 µM), most hits filed as cytotoxic. KB-V1 MDR cells viability, CellTiter-Glo, 72 h. AID 1347076. 3.4% of 400,000 active; note: % is set by controls: 0 for no effect and ±100 for the full control effect; nearly all actives have a fitted effect of over 60% in size
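KB-V1 cells (P-gp-expressing MDR subline of KB-3-1) in phenol-red-free DMEM with 10% FBS were exposed to library compounds over a concentration series for 72 h at 37 degrees C. Viability read by CellTiter-Glo luminescence; concentration-effect curves fitted after normalization.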
KB-3-1 cytotox – kills parental KB-3-1 adenocarcinoma cells; KB-3-1 viability, CellTiter-Glo ATP luminescence, 72 h; Potency, µM (doses to about 46.1 µM), most hits filed as cytotoxic; 1.4% of 400,000 active; AID 1347075; note: % is set by controls: 0 for no effect and ±100 for the full control effect; nearly all actives have a fitted effect of over 60% in size
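72 h, 37 °C compound treatment of KB-3-1 parental cells; CellTiter-Glo added, 10 min, luminescence read. Data corrected against DMSO-only plates and normalized before curve fitting.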
MCF10A rerep – induces DNA re-replication in MCF 10a normal breast cells. 2.9% of 350,000 active. Potency, µM (top dose mostly 46.1 µM), without a hit: at the highest dose activity, positive = re-replication, hits mostly activators. MCF 10A DNA re-replication, Hoechst nuclear intensity, 48 h. AID 624296; note: % of control where 0% means no effect; nearly all actives have a fitted effect of over 50% in size
RGS4 inhibitor – human RGS4 inhibition | AID 504845 | Potency, µM (titrated, usually from 114 µM), inactives show at the top dose activity change, negative = inhibition, hits mostly inhibitors | P49798 | 0.039% of 390,000 active | Transcreener GDP fluorescence polarization, RGS4-accelerated GTP hydrolysis; note: % is set by controls: 0 for no effect and ±100 for the full control effect; nearly all actives have a fitted effect of over 75% in size
Target sequence (P49798 whole entry, looked up): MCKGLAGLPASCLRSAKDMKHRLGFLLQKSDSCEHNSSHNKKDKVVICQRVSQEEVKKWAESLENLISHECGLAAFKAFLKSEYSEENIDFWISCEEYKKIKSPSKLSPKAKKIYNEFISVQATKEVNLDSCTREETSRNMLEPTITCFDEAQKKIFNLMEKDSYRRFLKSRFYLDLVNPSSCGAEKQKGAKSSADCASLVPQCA
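MLSMR compounds (23 nl, pin-transferred) preincubated 10 min at room temperature with a 500nM (2x) first reagent, then RGS4 at 900nM (2x) plus Transcreener GDP mix added; fluorescence polarization (620/688 nm) read before and after 90 min at 30 °C.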
SW480 rereplic – DNA re-replication induction in SW480 cells; SW480 DNA re-replication, Hoechst DNA content imaging, 48 h; Potency, µM (series often up to 46.1 µM), for the others: at the top dose re-replication activation, most hits filed as activators; 1.8% of 340,000 active; note: % of control where 0% means no effect; nearly all actives have a fitted effect of over 55% in size
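250 cells/well; 23 nL cpd via pin tool; 48 hr, 37 C, 5% CO2; Hoechst 40 min; imager read of total nuclear intensity, ex 405/em 500-530 nm.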
* hit, by the source's call; i = inactive; ? = inconclusive; nt = no result shown; ! = not confirmed by another sample; [ ] = dose if it differs, or a comment. In the library only some 6.6% were active in any assay of this set; here they are far more common. Unless noted, calls come from the whole dose curve; as a rule, active = well fitted curve in the direction sought with a large enough effect; inconclusive = small, poorly fitted or top-dose-only effect, or another doubt; inactive = no such curve, though single readings can be large; an effect the other way counts as inactive or inconclusive. Potency is the fitted concentration of half-maximal effect.

SMILES | TSG101-PTAP inh | KB-V1 MDR tox | KB-3-1 cytotox | MCF10A rerep | RGS4 inhibitor | SW480 rereplic
Clc1ccccc1CN1CCN(c2ncccn2)CC1 | -2% | i | i | 1% | -5% | -21%
Cc1cccc2[nH]cc(/C=C3/C=Nc4ccccc43)c12 | nt | i | i | nt | nt | nt
COc1ccc(Br)cc1CSC(=N)N | 0% | i | i | -7% | -10% | -4%
COC(=O)c1ccccc1NC(=O)N1CCN(C(=O)c2ccco2)CC1 | -3% | 7.3µM* | ? | 3% | -19% | -8%
COc1ccc(S(=O)(=O)N2CCOc3ccccc32)cc1 | -6% | i | i | 4.6µM* | 13% | 5.8µM*
Cc1cc(NC(=O)CSc2cc(C)c3ccccc3n2)no1 | 0% | i | i | -6% | -3% | -1%
O=C(Nc1ccccc1Br)c1ccc(OC(=S)N2CCOCC2)cc1 | -1% | i | i | -37% | ? | -4%
CCOC(=O)c1ccc(N2CC(O)=C(c3nc4ccccc4c(=O)[nH]3)C2=N)cc1 | -5% | i | i | 21µM* | -20% | 1%
Oc1ccc(Br)cc1/C=N/n1cnc2ccccc21 | 0% | 15µM* | i | ? | -11% | 2%
Cc1ccc(-n2nc3ccc(N)cc3n2)cc1C | 3% | i | i | 16µM* | -19% | 16µM*
COC(=O)c1ccc2c(c1)C(=O)/C(=C/c1ccc(C)cc1)O2 | -2% | i | i | 19% | -12% | 82%
COc1ccccc1CNC(=O)Cn1c(=O)ccc2cc(S(=O)(=O)N3CCC(C)CC3)ccc21 | nt | i | i | nt | -10% | nt
Cc1ccc(NC(=O)COc2cccc(Oc3ccccc3)c2)cc1S(=O)(=O)N1CCOCC1 | -2% | 12µM* | 16µM* | 4% | -3% | -4%
CO/N=C/c1ccc(N2CCN(C(=O)c3cccc(C(F)(F)F)c3)CC2)c([N+](=O)[O-])c1 | -6% | 10µM* | ? | 8% | -4% | ?
c1ccc2oc(-c3[nH]ncc3CN3CCSCC3)cc2c1 | -2% | i | i | 11% | 13% | -7%
O=C(C1CCCCC1)N1CCCC(c2nc(-c3ccc(F)cc3)no2)C1 (stereo unspecified) | -5% | 21µM* | i | 26% | 9% | -4%
COc1cccc(-n2nnc3c(=O)n(Cc4ccccc4Cl)cnc32)c1 | -4% | 18µM* | i | -2% | -23% | -7%
CCCCCCCCCCCCCCCC(=O)OC[C@H](O)[C@H]1OC[C@@H](O)[C@@H]1O | nt | nt | nt | 2% | nt | -1%
COc1ccc(Cc2nnc(N/N=C/c3ccc(O)cc3)[nH]c2=O)cc1OC | 1% | ? | 0.58µM* | 8.2µM* | ? | ?
COc1ccc2c(C=Nc3c(C)n(C)n(-c4ccccc4)c3=O)c(O)n(Cc3ccco3)c(=O)c2c1 | ? | i | i | 18µM*! | -1% | -1%
COc1ccc(N2CCN(S(=O)(=O)c3cc(-c4cc(C)no4)ccc3C(C)C)CC2)cc1 | 0% | ? | i | 13% | -5% | -2%
COc1ccc(-n2cc(-c3ccccc3)c3c(N4CCOCC4)ncnc32)cc1 | -3% | 16µM* | i | 153% | -15% | 20%
O=C(Nc1ccc2c(c1)N(C1CCCC1)C(=O)c1ccccc1S2)c1ccc(F)cc1 | nt | ? | ? | nt | -3% | nt
COc1ccc(CNc2ncnc3nc[nH]c23)cc1OC | nt | i | i | nt | -12% | nt
CCN(CC)c1ccc(-c2nc3cnccn3c2NC2CCCC2)cc1 | -6% | i | ? | 16µM* | ? | 21µM*
SMILES | TSG101-PTAP inh | KB-V1 MDR tox | KB-3-1 cytotox | MCF10A rerep | RGS4 inhibitor | SW480 rereplic
COc1ccc(C(NC(=O)COc2ccc(C#N)cc2)c2ccc(OC)cc2)cc1 | nt | i | i | nt | nt | nt
CCCC(=O)NC(c1ccc(N(C)C)cc1)c1c(O)ccc2ccccc12 (stereo unspecified) | -1% | 15µM* | i | -1% | -11% | -2%
O=C1N(c2cccc(Cl)c2)C(c2ccccc2)N2CCCN12 (stereo unspecified) | -2% | i | i | 9% | -24% | 8%
Cc1cc(-c2n[nH]c(=S)n2/N=C/c2cccc(O)c2)n[nH]1 | -9% | i | i | 8% | -23% | 11%
CCN(CC)c1nc(-c2ccccn2)nc(-c2ccccc2)c1C#N | 3% | 16µM* | ? | -6% | 17% | -45%
CCC(=O)N1CCc2cc(S(=O)(=O)NC(CC(C)C)C(=O)Nc3cccc(C)c3C)ccc21 (stereo unspecified) | nt | i | i | nt | 4% | nt
Oc1c(C(c2ccccc2F)N2CCN(c3ccccc3F)CC2)sc2nc(-c3ccco3)nn12 (stereo unspecified) | nt | ? | i | nt | -4% | nt
CCC(Cc1c(I)cc(I)c(O)c1I)C(=O)O (stereo unspecified) | nt | nt | nt | 2% | nt | 0%
COc1ccc(S(=O)(=O)Cc2ccccc2)cc1N | -8% | ? | ? | ? | 5% | 6.5µM*
CC1=C(C#N)C(c2cccnc2)C2=C(CC(c3ccc(Cl)cc3)CC2=O)N1 (stereo unspecified) | -4% | i | i | 3% | 12% | 7.3µM*
OCCN1CCN(CC(O)COC(c2ccc(F)cc2)c2ccc(F)cc2)CC1 (stereo unspecified) | -2% | i | i | 23µM* | -20%[56.9 µM] | 16%
NC(=NCCc1ccc(Cl)cc1)NS(=O)(=O)c1ccc(F)cc1 | -1% | 15µM* | ? | -11% | -34% | -16%
CCOC(=O)c1c(NC(=O)c2ccc(S(=O)(=O)N(C)C3CCCCC3)cc2)sc2c1CCN(C(C)C)C2 | nt | i | i | nt | 2% | nt
Cc1cccc(NC(=O)CC2C(=O)NC3CCCCC3N2C(=O)c2ccccc2Cl)c1 (stereo unspecified) | -2% | i | i | 1% | -28% | -8%
COc1ccccc1-c1cc(C(F)(F)F)nc(S(=O)(=O)CCCC(=O)NC(C)C)n1 | -6% | ? | ? | 6.3µM* | -43% | 2.9µM*
CCCCCn1c(=O)c(-c2nc3ccccc3[nH]2)c(O)c2ccccc21 | -2% | ? | ? | ? | 7% | 18µM*
CCOc1ccc(NC(=O)C2CC(=O)NC(=Nc3ccc(Cl)c(Cl)c3)S2)cc1 (stereo unspecified) | nt | i | i | nt | -20% | nt
BrC(=C\c1ccccc1)/C=N/Nc1ccc2nncn2n1 | 12% | ? | i | ? | ? | ?
Cc1ccccc1CN(c1ccc(C(=O)N2CCc3ccccc3C2)cc1)S(C)(=O)=O | -7% | 10µM* | 10µM* | ? | -23% | 7%

Assay outcomes: PubChem, National Center for Advancing Translational Sciences (NCATS)
